Reference: PubChem BioAssay AID1159580 (chemical genetic matrix, 2015)
“And” between values parts separate entries of the source, which are not always exact repeats. Equal values may be shown once. Screen size: about 5,500 compounds; about 2,000 (36%) were called active. Not shown: some 18% with an inconclusive outcome. Rule as the data show it: active = normalized growth mostly below about 0.91 (no sharp cut-off); inconclusive = no clear call, values can overlap the other calls; inactive = mostly above about 0.92. The list shows a part of the results. The source holds several records for some structures; these can differ, active in one and inactive in another.

Assay: chemical genetic growth profiling, strain panel (AID 1159580);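 also: tested at 20 µM; growth read once vehicle control cultures reached saturation at 30 °C; 1 = growth at the plate median or of vehicle wells; lower values mean less growth of the strain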
Conditions: growth OD

Q: What does the source list for `Cc1cc(O)c2c(c1)C(=O)c1cc(O)cc(O)c1C2=O`?
A: normalized growth (S. cerevisiae deletion strains, locus YAL013W, strain DEP1, stronger effect = lower value): 0.868 (active); normalized growth (S. cerevisiae deletion strains, locus YAL040C, strain CLN3, stronger effect = lower value): 0.749 (active); normalized growth (S. cerevisiae deletion strains, locus YBR021W, strain FUR4, stronger effect = lower value): 0.914 (inactive); normalized growth (S. cerevisiae deletion strains, locus YBR229C, strain ROT2, stronger effect = lower value): 0.923 (inactive); normalized growth (S. cerevisiae deletion strains, locus YCL029C, strain bik1, stronger effect = lower value): 0.734 (active); normalized growth (S. cerevisiae deletion strains, locus YCL061C, strain MRC1 (second series), stronger effect = lower value): 0.986 (inactive); normalized growth (S. cerevisiae deletion strains, locus YDL035C, strain GPR1, stronger effect = lower value): 0.699 (active); normalized growth (S. cerevisiae deletion strains, locus YDL074C, strain BRE1, stronger effect = lower value): 0.56 (active); normalized growth (S. cerevisiae deletion strains, locus YDL101C, strain DUN1, stronger effect = lower value): 0.732 (active); normalized growth (S. cerevisiae deletion strains, locus YDL134C, strain PPH21, stronger effect = lower value): 0.783 (active); normalized growth (S. cerevisiae deletion strains, locus YDL185W, strain tfp1, stronger effect = lower value): 0.795 (active); normalized growth (S. cerevisiae deletion strains, locus YDL192W, strain arf1, stronger effect = lower value): 0.393 (active); normalized growth (S. cerevisiae deletion strains, locus YDR101C, strain arx1, stronger effect = lower value): 0.584 (active); normalized growth (S. cerevisiae deletion strains, locus YDR162C, strain NBP2, stronger effect = lower value): 0.483 (active); normalized growth (S. cerevisiae deletion strains, locus YDR318W, strain mcm21, stronger effect = lower value): 0.712 (active); normalized growth (S. cerevisiae deletion strains, locus YDR363W, strain ESC2, stronger effect = lower value): 1.02 (inactive); normalized growth (S. cerevisiae deletion strains, locus YDR388W, stronger effect = lower value): 0.471 (active); normalized growth (S. cerevisiae deletion strains, locus YDR502C, strain sam2, stronger effect = lower value): 0.56 (active); normalized growth (S. cerevisiae deletion strains, locus YEL061C, strain CIN8, stronger effect = lower value): 0.745 (active); normalized growth (S. cerevisiae deletion strains, locus YER002W, strain NOP16, stronger effect = lower value): 0.749 (active); normalized growth (S. cerevisiae deletion strains, locus YER110C, stronger effect = lower value): 0.671 (active); normalized growth (S. cerevisiae deletion strains, locus YER155C, strain BEM2, stronger effect = lower value): 0.716 (active); normalized growth (S. cerevisiae deletion strains, locus YER167W, strain BCK2, stronger effect = lower value): 0.674 (active); normalized growth (S. cerevisiae deletion strains, locus YGL078C, strain dbp3, stronger effect = lower value): 0.789 (active); normalized growth (S. cerevisiae deletion strains, locus YGL086W, strain mad1, stronger effect = lower value): 0.645 (active); normalized growth (S. cerevisiae deletion strains, locus YGL248W, strain PDE1, stronger effect = lower value): 0.853 (active); normalized growth (S. cerevisiae deletion strains, locus YGR078C, strain PAC10, stronger effect = lower value): 0.723 (active); normalized growth (S. cerevisiae deletion strains, locus YGR135W, strain pre9, stronger effect = lower value): 0.741 (active); normalized growth (S. cerevisiae deletion strains, locus YGR229C, strain SMI1, stronger effect = lower value): 0.338 (active); normalized growth (S. cerevisiae deletion strains, locus YGR252W, strain gcn5, stronger effect = lower value): 0.415 (active); normalized growth (S. cerevisiae deletion strains, locus YHR030C, strain SLT2, stronger effect = lower value): 0.629 (active); normalized growth (S. cerevisiae deletion strains, locus YHR079C, strain IRE1 (second series), stronger effect = lower value): 0.854 (active); normalized growth (S. cerevisiae deletion strains, locus YHR094C, strain hxt1, stronger effect = lower value): 0.673 (active); normalized growth (S. cerevisiae deletion strains, locus YHR129C, strain ARP1, stronger effect = lower value): 0.705 (active); normalized growth (S. cerevisiae deletion strains, locus YHR200W, strain rpn10, stronger effect = lower value): 0.75 (active); normalized growth (S. cerevisiae deletion strains, locus YIL066C, strain RNR3, stronger effect = lower value): 0.688 (active); normalized growth (S. cerevisiae deletion strains, locus YIL073C, strain SPO22, stronger effect = lower value): 0.959 (inactive); normalized growth (S. cerevisiae deletion strains, locus YIL125W, strain kgd1, stronger effect = lower value): 0.842 (active); normalized growth (S. cerevisiae deletion strains, locus YIR030C, strain dcg1, stronger effect = lower value): 0.635 (active); normalized growth (S. cerevisiae deletion strains, locus YJL095W, strain BCK1, stronger effect = lower value): 0.475 (active); normalized growth (S. cerevisiae deletion strains, locus YJL134W, strain LCB3, stronger effect = lower value): 0.907 (active); normalized growth (S. cerevisiae deletion strains, locus YJL168C, strain set2, stronger effect = lower value): 0.818 (active); normalized growth (S. cerevisiae deletion strains, locus YJL187C, strain SWE1 (second series), stronger effect = lower value): 0.69 (active); normalized growth (S. cerevisiae deletion strains, locus YJR043C, strain POL32, stronger effect = lower value): 0.708 (active); normalized growth (S. cerevisiae deletion strains, locus YJR075W, strain HOC1, stronger effect = lower value): 0.998 (inactive) and 0.795 (active); normalized growth (S. cerevisiae deletion strains, locus YKL009W, strain mrt4, stronger effect = lower value): 0.753 (active); normalized growth (S. cerevisiae deletion strains, locus YKL068W, stronger effect = lower value): 0.857 (active); normalized growth (S. cerevisiae deletion strains, locus YKL085W, strain MDH1 (second series), stronger effect = lower value): 0.795 (active); normalized growth (S. cerevisiae deletion strains, locus YKL085W, strain MDH1, stronger effect = lower value): 0.795 (active); normalized growth (S. cerevisiae deletion strains, locus YKL190W, strain CNB1, stronger effect = lower value): 0.823 (active); normalized growth (S. cerevisiae deletion strains, locus YKR001C, strain vps1, stronger effect = lower value): 0.309 (active); normalized growth (S. cerevisiae deletion strains, locus YLR039C, strain RIC1, stronger effect = lower value): 0.313 (active); normalized growth (S. cerevisiae deletion strains, locus YLR058C, strain SHM2, stronger effect = lower value): 0.834 (active); normalized growth (S. cerevisiae deletion strains, locus YLR102C, strain apc9, stronger effect = lower value): 0.837 (active); normalized growth (S. cerevisiae deletion strains, locus YLR262C, strain YPT6, stronger effect = lower value): 0.383 (active); normalized growth (S. cerevisiae deletion strains, locus YLR268W, strain sec22, stronger effect = lower value): 0.474 (active); normalized growth (S. cerevisiae deletion strains, locus YLR330W, strain CHS5, stronger effect = lower value): 0.708 (active); normalized growth (S. cerevisiae deletion strains, locus YLR342W, strain FKS1 (second series), stronger effect = lower value): 0.553 (active); normalized growth (S. cerevisiae deletion strains, locus YLR371W, strain rom2, stronger effect = lower value): 0.612 (active); normalized growth (S. cerevisiae deletion strains, locus YLR418C, strain cdc73, stronger effect = lower value): 0.324 (active); normalized growth (S. cerevisiae deletion strains, locus YML016C, strain PPZ1, stronger effect = lower value): 0.916 (active); normalized growth (S. cerevisiae deletion strains, locus YML032C, strain rad52, stronger effect = lower value): 0.6 (active); normalized growth (S. cerevisiae deletion strains, locus YML124C, strain tub3, stronger effect = lower value): 0.724 (active); normalized growth (S. cerevisiae deletion strains, locus YMR078C, strain ctf18, stronger effect = lower value): 0.776 (active); normalized growth (S. cerevisiae deletion strains, locus YMR223W, strain ubp8, stronger effect = lower value): 0.643 (active); normalized growth (S. cerevisiae deletion strains, locus YMR263W, strain SAP30, stronger effect = lower value): 0.968 (inactive) and 0.787 (active); normalized growth (S. cerevisiae deletion strains, locus YMR307W, strain GAS1, stronger effect = lower value): 0.8 (active) and 0.335 (active); normalized growth (S. cerevisiae deletion strains, locus YNL067W, strain RPL9B, stronger effect = lower value): 0.782 (active); normalized growth (S. cerevisiae deletion strains, locus YNL128W, strain TEP1, stronger effect = lower value): 0.713 (active); normalized growth (S. cerevisiae deletion strains, locus YNL153C, strain GIM3, stronger effect = lower value): 0.439 (active) and 0.847 (active); normalized growth (S. cerevisiae deletion strains, locus YNL175C, strain NOP13, stronger effect = lower value): 0.732 (active); normalized growth (S. cerevisiae deletion strains, locus YNL197C, strain WHI3, stronger effect = lower value): 0.727 (active); normalized growth (S. cerevisiae deletion strains, locus YNL224C, strain SQS1, stronger effect = lower value): 0.861 (active); normalized growth (S. cerevisiae deletion strains, locus YNL233W, strain BNI4, stronger effect = lower value): 0.63 (active); normalized growth (S. cerevisiae deletion strains, locus YNL250W, strain rad50, stronger effect = lower value): 0.73 (active); normalized growth (S. cerevisiae deletion strains, locus YNL271C, strain bni1, stronger effect = lower value): 0.782 (active); normalized growth (S. cerevisiae deletion strains, locus YNL298W, strain CLA4, stronger effect = lower value): 0.716 (active); normalized growth (S. cerevisiae deletion strains, locus YNL307C, strain MCK1, stronger effect = lower value): 0.59 (active); normalized growth (S. cerevisiae deletion strains, locus YNL322C, strain KRE1, stronger effect = lower value): 0.832 (active); normalized growth (S. cerevisiae deletion strains, locus YNR052C, strain pop2, stronger effect = lower value): 0.218 (active); normalized growth (S. cerevisiae deletion strains, locus YOL012C, strain htz1): 0.486 (inactive); normalized growth (S. cerevisiae deletion strains, locus YOL147C, strain pex11, stronger effect = lower value): 0.402 (active); normalized growth (S. cerevisiae deletion strains, locus YOR061W, strain CKA2, stronger effect = lower value): 0.834 (active); normalized growth (S. cerevisiae deletion strains, locus YOR069W, strain VPS5, stronger effect = lower value): 0.796 (active); normalized growth (S. cerevisiae deletion strains, locus YOR083W, strain WHI5 (second series), stronger effect = lower value): 0.422 (active); normalized growth (S. cerevisiae deletion strains, locus YOR136W, strain idh2, stronger effect = lower value): 0.661 (active); normalized growth (S. cerevisiae deletion strains, locus YOR144C, strain elg1, stronger effect = lower value): 0.759 (active); normalized growth (S. cerevisiae deletion strains, locus YOR184W, strain ser1, stronger effect = lower value): 0.299 (active); normalized growth (S. cerevisiae deletion strains, locus YOR316C, strain cot1, stronger effect = lower value): 0.83 (active); normalized growth (S. cerevisiae deletion strains, locus YPL055C, strain LGE1, stronger effect = lower value): 0.556 (active); normalized growth (S. cerevisiae deletion strains, locus YPL241C, strain CIN2, stronger effect = lower value): 0.986 (inactive); normalized growth (S. cerevisiae deletion strains, locus YPR119W, strain clb2, stronger effect = lower value): 0.808 (active); normalized growth (S. cerevisiae deletion strains, locus YPR141C, strain kar3, stronger effect = lower value): 0.868 (active); normalized growth (S. cerevisiae deletion strains, locus YPR163C, strain tif3, stronger effect = lower value): 0.403 (active); normalized growth (S. cerevisiae deletion strains, locus YPR167C, strain met16, stronger effect = lower value): 0.708 (active); normalized growth (S. cerevisiae deletion strains, strain wtn01, stronger effect = lower value): 0.608 (active); normalized growth (S. cerevisiae strains, strain wild type, stronger effect = lower value): 0.715 (active)
